Screens from PubChem.
ATXN2 expr inh = Primary qHTS for Inhibitors of ATXN expression; HEK-293 ATXN2-luciferase reporter, luminescence, 24 h; Potency, µM (doses to about 57 µM), usual class: inhibitors; hit rate 0.72% among 360,000; further: nearly all actives have a fitted effect of over 55% in size
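ATXN2-luciferase reporter cells (luciferase flanked by upstream and downstream ATXN2 gene portions) were treated 24 h at 37 °C with compounds at up to 57 uM. SteadyGlo luminescence gave expression; GF-AFC fluorescence gave viability.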
HepG2 viability = qHTS for Inhibitors of TGF-b: Cytotox Counterscreen; HepG2 CAGA-GFP viability, ATP luminescence, 18 h; Potency, µM (highest dose often 46.1 µM), usual class: cytotoxic; hit rate 0.76% among 410,000; AID 588856, 2011
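HepG2 CAGA-GFP cells (1000/well, DMEM with 1% FBS) received compound, then TGF-beta at 500 pg/mL final, and were incubated 18 hours at 37 degrees C. Viability was read by CellTiter-Glo luminescence. Media-only wells were set as complete cell-killing and DMSO as no toxicity.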
TGFb inhibitor = qHTS for Inhibitors of TGF-b; HepG2 CAGA-GFP TGF-b/SMAD3 reporter, GFP fluorescence, 18 h; TGF-beta stimulated, 500 pg/mL final; Potency, µM (top dose mostly 46.1 µM), usual class: inhibitors; hit rate 1.2% among 410,000; AID 588855, 2011; further: nearly all actives have a fitted effect of over 65% in size
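Inhibition of TGF-beta-driven CAGA-GFP reporter expression in HEPG2 cells is measured by cellular GFP fluorescence after 18 h stimulation with 500 pg/mL recombinant TGF-beta in 1% FBS medium at 37 degrees C.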
S2 tox = Viability Counterscreen for Primary qHTS for Inhibitors of ATXN expression; S2 cells (HEK-293 line with an ATXN2-luciferase reporter) viability, CellTiter-Fluor protease fluorescence, 24 h; Potency, µM (top dose mostly 56.7 µM), most hits filed as cytotoxic; hit rate 0.49% among 400,000; AID 651635, 2014; further: nearly all actives have a fitted effect of over 40% in size
Gal4-VP16 FLuc = VP16 counterscreen qHTS for inhibitors of ROR gamma transcriptional activity | Drosophila S2 Gal4-VP16 UAS-luciferase, luminescence, 20 h | Potency, µM (series often up to 53.6 µM), usual class: inhibitors | hit rate 3.5% among 310,000 | AID 2546, 2010;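 further: Gal4-VP16 expression switched on by copper sulfate through the metallothionein promoter; nearly all actives have a fitted effect of over 50% in size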
RORg inh = qHTS for inhibitors of ROR gamma transcriptional activity; Nuclear receptor ROR-gamma (Mus musculus), P51450; Drosophila S2 Gal4-RORgamma UAS-luciferase reporter, 20 h; Potency, µM (top dose mostly 53.6 µM), hits mostly inhibitors; hit rate 5.4% among 310,000; AID 2551, 2010; further: nearly all actives have a fitted effect of over 60% in size
Target sequence (P51450 whole entry, looked up, the tested form may be a part): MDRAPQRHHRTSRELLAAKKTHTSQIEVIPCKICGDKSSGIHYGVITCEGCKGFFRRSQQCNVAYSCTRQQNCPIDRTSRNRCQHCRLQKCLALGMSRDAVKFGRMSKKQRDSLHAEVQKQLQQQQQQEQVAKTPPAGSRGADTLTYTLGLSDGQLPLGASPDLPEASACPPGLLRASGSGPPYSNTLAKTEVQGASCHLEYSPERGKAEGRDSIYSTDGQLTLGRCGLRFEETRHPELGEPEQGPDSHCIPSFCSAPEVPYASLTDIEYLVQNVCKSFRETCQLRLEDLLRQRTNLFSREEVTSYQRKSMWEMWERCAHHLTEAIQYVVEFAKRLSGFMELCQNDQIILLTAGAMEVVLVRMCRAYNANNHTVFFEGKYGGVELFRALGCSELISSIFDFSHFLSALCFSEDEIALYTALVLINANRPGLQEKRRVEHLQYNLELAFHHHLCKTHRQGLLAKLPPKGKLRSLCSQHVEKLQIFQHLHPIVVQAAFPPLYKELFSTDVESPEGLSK
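Drosophila Schneider cells stably carrying a metallothionein-driven Gal4 DBD–ROR gamma fusion and a UAS-Photinus luciferase reporter were exposed to compound for 1 hr, then induced with copper sulfate (700 uM final) for 20 hr at ambient temperature before luminescence reading.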
A number is an active result; – = inactive; ? = inconclusive; · = not tested or not shown; [ ] = remark or other dose. Compounds with a hit are over-represented: about 6.1% of the library has one in this group of screens. The call rests on the fitted dose curve; in most records, active means well fitted curve in the direction sought with a large enough effect; inconclusive means small, poorly fitted or top-dose-only effect, or another doubt; inactive means no such curve, though single readings can be large; an effect the other way counts as inactive or inconclusive.

SMILES | ATXN2 expr inh | HepG2 viability | TGFb inhibitor | S2 tox | Gal4-VP16 FLuc | RORg inh
C/C(=N\OCc1cccc(C(=O)O)c1)c1ccc(Cl)cc1 | 2.8µM | – | – | – | – | –
CC(C)c1ccc(S(=O)(=O)c2cc3cc(Br)ccc3oc2=O)cc1 | 20µM | – | – | – | ? | –
CCc1cccc(C)c1NC(=S)NCc1ccc2[nH]c(C)cc2c1 | – | – | – | – | 10µM | 3.98µM
Cc1ccccc1NC(=S)NC1CCN(Cc2ccccc2)CC1 | – | – | – | ? | ? | 18µM
O=c1[nH]n2c(=O)c3c([nH]c2c1N=Nc1cccc(Cl)c1)CCC3 | – | – | – | ? | ? | –
COc1ccc(NC(=O)Cc2ccc(Cl)c(Cl)c2)cn1 | · | – | – | – | – | –
C=CCNC(=S)NNC(=O)c1ccccc1OCC | – | – | – | – | – | –
CC1CCC2C(=O)N3C(CCC(C)[C@@H]3c3ccc(Br)cc3)C(=O)N2C1c1ccc(Br)cc1 (stereo not given in full) | · | · | · | · | –[10 µM] | –[10 µM]
Clc1ccccc1/C=N/NC1=Nc2cccc3cccc1c23 | – | – | – | 13µM | ? | 0.28µM
Cc1cc(C)cc(NC(=O)CCCn2c(=O)c3cccn3c3ccccc32)c1 | · | – | 11µM | · | · | ·
CCOc1ccc(C(=O)N(Cc2cc(OC)c(OC)c(OC)c2)c2ccccn2)cc1 | – | – | ? | ? | · | ·
O=C(c1ccco1)n1nc(-c2ccccc2)nc1NCc1ccccc1Cl | – | – | – | – | · | ·
COc1cc([N+](=O)[O-])cc(/C=N/NC(=O)C(C)Nc2ccccc2C)c1O (stereo not given) | ? | – | – | – | 0.5µM | 0.32µM
Cn1c(=O)c(-c2ccc(F)cc2)nc2cnc(Nc3ccccc3)nc21 | · | · | · | · | – | –
CCOC(=O)c1c(NC(C)=O)sc2c(OCC(O)CNC(C)(C)C)c(Br)ccc12 (stereo not given) | · | 11.2µM | ? | · | – | –
CCCCn1c(SCC(=O)Nc2cc(C)on2)nc2ccccc2c1=O | – | 3.98µM | – | – | –[0.365 µM] | –
CCCCn1c(=O)n(Cc2cccc(F)c2)c(=O)c2c1ncn2Cc1ccco1 | – | – | – | – | ? | 3.2µM
CN(Cc1cccc2cnccc12)C(=O)c1cc(COc2ccc(F)cc2F)on1 | ? | – | – | – | · | ·
CC(=NNc1ccccc1)C(C)=NNc1ccccc1 | – | – | – | – | · | ·
CCOC(=O)c1ccc(NC(=O)CCc2c(C)nc3nc[nH]n3c2=O)cc1 | – | – | – | – | · | ·
COc1ccc(NC(=S)N/N=C/c2ccc(F)cc2)cc1OC | – | – | ? | – | 2.5µM | 0.63µM
C/C=C\C1=C(CO)C(=O)[C@@H]2OC2C1=O (stereo not given in full) | · | · | · | · | –[10 µM] | ?
CS(=O)(=O)c1ccc(C(=O)OCc2nnc(-c3ccc(Cl)cc3)o2)cc1[N+](=O)[O-] | ? | – | ? | · | – | 10µM
Cc1ccc2[nH]c(=O)c3cc(C(=O)NCCCN4CCC(C)CC4)sc3c2c1 | 28.2µM | – | – | 20µM | · | ·
Oc1ccccc1-c1nnc(COc2ccccc2)o1 | – | – | – | – | ? | 10µM
SMILES | ATXN2 expr inh | HepG2 viability | TGFb inhibitor | S2 tox | Gal4-VP16 FLuc | RORg inh
O=C(NC(=S)NCc1ccccc1)C1CC1 | – | – | – | – | ? | 6.31µM
O=C1C(C=Nc2ccccc2)=C(O)c2ccccc21 | – | – | – | – | 11µM | ?
C=CC[C@@H](CC(=O)N[C@H](CO)Cc1ccccc1)C(=O)N[C@H](COC(=O)[C@@H](CC=C)CC(=O)OC(C)(C)C)Cc1c[nH]c2ccccc12 | ? | – | ? | ? | · | ·
CCOc1ccccc1C(=O)OCC(=O)Nc1nnc(-c2ccccc2)o1 | – | – | – | – | · | ·
CCOc1cccc(-c2c(C(=O)N/N=C/c3cccs3)nnn2-c2nonc2N)c1 | – | – | – | – | 11.2µM | 7.08µM
CCn1c2ccccc2c2cc(NC(=O)CSc3nnc(-c4ccc(OC)c(OC)c4)n3N)ccc21 | · | – | – | · | – | ?
COc1ccc2nc(Cl)c(/C=N/Nc3ccccn3)cc2c1 | – | – | – | – | ? | 11µM
COc1cccc(-n2c(SC)nnc2C2CCN(CCC(C)c3ccc(C)o3)CC2)c1 (stereo not given) | · | · | · | – | · | ·
Clc1ccccc1C=NNc1ccccn1 | – | – | ? | – | · | ·
Cc1ccc(Cl)cc1N1CCN(S(=O)(=O)c2ccc3oc(=O)c4ncn(C)c4c3c2)CC1 | – | – | – | – | · | ·
CCCc1c(-c2cccc(Cl)c2)ncn1CCc1ccccc1OC | ? | · | · | 22µM | · | ·
Cc1cncn1CCc1nc2c3ccccc3nc(SCC(=O)Nc3cccc(Cl)c3)n2n1 | 25.1µM | – | ? | 15.8µM | ? | ?
N#Cc1cc(NC(=O)C(=O)O)c(Cl)c(NC(=O)C(=O)O)c1 | – | · | · | – | · | ·
O=c1c2c3n(c(=S)nc2[nH]n1-c1ccccc1)CCCCC3 | – | – | – | ? | ? | 13µM
Cc1ccccc1-c1cc2c(c(OC3CCOC3)c1)OCCN(C(=O)Cn1cccn1)C2 (stereo not given) | · | · | · | – | · | ·
CN1/C(=C\C(=O)c2cncc(Br)c2)C(C)(C)c2ccccc21 | – | – | – | – | 11.2µM | –
Cc1csc(NC(=O)CCCSc2nc3ccccc3s2)n1 | – | – | ? | – | 2µM | 31.6µM
CCS(=O)(=O)c1oc(-c2ccc(F)cc2)nc1S(=O)(=O)c1ccc(Br)cc1 | · | 3.55µM | 2.82µM | · | · | ·
Clc1cccc(Cl)c1Cn1cnc2c(NCc3ccco3)ncnc21 | – | – | – | – | – | –
CON/C=N/C(=S)Nc1ncc(C(F)(F)F)cc1Cl | – | – | ? | – | ? | 0.56µM
CC1CCCCN1C(=O)Cn1c(=O)oc2cc(S(=O)(=O)N3CCCC3)ccc21 (stereo not given) | – | – | – | – | – | 2.5µM
CC(C)(C)c1ccc(OCC(=O)Nc2ccncc2)cc1 | – | – | ? | – | – | ?
O=S(=O)(Nc1cc(Br)cc2cccnc12)c1ccccc1 | · | – | 8.91µM | · | · | ·
O=C(Cn1ncc(Cl)c(Cl)c1=O)NC(=O)NC1CCCCC1 | ? | – | ? | 30µM | · | ·
CC(=O)Nc1c(Br)cc2c(c1Br)C(=O)c1ccccc1-2 | – | – | – | ? | · | ·
COc1ccc(CN2CCCC(Cn3cc(C(=O)N4CCCC4)nn3)C2)c(O)c1 (stereo not given) | · | · | · | – | · | ·
c1ccc(-c2nc(-c3ccncc3)no2)cc1 | – | – | – | – | – | –
